The text below walks through data of PubChem BioAssay (NCI).

Compounds without any hit were thinned out: in the full panel of roughly 83,000, 20% have a hit.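 96-well plates, one dose, 48 hours. Percent growth reported; active if below 10.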 Values without a mark were called inactive. Calls of active or inactive are those of the source.

Experiment in all cases: NCI-60 one-dose screen, 48 h (100 = growth as untreated, 0 = no growth, -100 = all killed)
Common to all, as to details: 10 µM unless noted

For assay [1], the system named is T-47D breast.
Assay [2] has as its system BT-549 breast.
Assay [3] concerns MDA-MB-435 melanoma.
Assay [4] concerns SW-620 colon.
The test system of assay [5] is MCF7 breast.
The subject of assay [6] is HCT-116 colon.
Assay [7] deals with HCC-2998 colon.
Assay [8] has as its system KM12 colon.

As to `COc1cc2cc(Oc3ccc(NC(=O)Nc4ccc(F)c(C(F)(F)F)c4)cc3)c(C)nc2cc1OCCN1CCOCC1`, the growth in assay [1] was 21.8%; in assay [2] it was 40.3%; in assay [3], 16.5%; in assay [4] it was 15.5%; in assay [5], 3.62% (active); in assay [6] it was 9.66% (active). Besides, the growth in assay [7] was 44.9%; in assay [8] it was 11.2%.

As for `Cc1cc(C)c(-c2c(N)cc(Br)cc2Br)c(N)c1`, the growth in assay [1] was 54.6%; in assay [2] it was 69.6%; in assay [3], -25.8% (active); in assay [4] it was 48.5%; in assay [5], 21.4%; in assay [6], 23.5%. In addition, the growth in assay [7] was 75.1%; in assay [8] it was 40.5%.

With `C=C1C(=O)O[C@H]2[C@H]1CC/C(COC(=O)NCCOCCOCC(=O)Nc1ccc(OC)c(C(N)=O)c1O)=C\CC[C@@]1(C)O[C@@H]21`, the growth in assay [1] is 47.8%; in assay [2], 68.6%; in assay [3] it was 53.7%; in assay [4] it was 18.5%; in assay [5], 32%; in assay [6] it was 32.8%. Also, the growth was 90.4% in assay [7] and 95.2% in assay [8].

For `CC(=O)N1N=C(c2ccc(Nc3nc(Nc4ccc(F)cc4)nc(Nc4ccc(Cl)cc4)n3)cc2)CC1c1ccc(Cl)cc1` (stereo not given), the growth in assay [1] is 68.1%; in assay [2], 122%; in assay [3], 115%; in assay [4], 105%; in assay [5] it was 91%; in assay [6], 86.4%. The growth is 96.8% in assay [7] and 108% in assay [8].

For `CCCCN(C)N=Nc1ccc(C(N)=O)cc1`, the growth in assay [1] is 113%; in assay [2] it was 112%; in assay [3] it was 84.5%; in assay [4], 104%; in assay [5] it was 94%; in assay [6], 107%. For the same compound, the growth in assay [7] is 101%; in assay [8], 107%.

Take `Cc1cc(-c2cc(C)c(N)cc2C)c(C)cc1N`: the growth in assay [1] is 90.4%; in assay [2], 92.3%; in assay [3], 6.88% (active); in assay [4], 100%; in assay [5] it was 80.7%; in assay [6], 78.8%. The growth in assay [7] is 104%; in assay [8] it was 75.2%.

Regarding `COc1ccc(-c2nc3sc(-c4ccccc4)cn3n2)cc1`, the growth in assay [1] is 34.6%; in assay [2], 73.3%; in assay [3], -8.6% (active); in assay [4], 35.1%; in assay [5], 25.1%; in assay [6], 40%. Moreover, the figures for the growth in assay [7] and in assay [8] were 77.3% and 29.5%, respectively.

Regarding `CC(=O)OC[C@H]1OC(Sc2sc(C(=O)c3ccc(Cl)cc3)c(N)c2-c2nc3ccccc3s2)[C@H](OC(C)=O)[C@@H](OC(C)=O)[C@@H]1OC(C)=O` (stereo not given in full), the growth in assay [1] is 89.5%; in assay [2], 98.5%; in assay [3], 96.5%; in assay [4], 82.7%; in assay [5], 82.1%; in assay [6], 50.8%. In addition, the values for the growth in assay [7] and in assay [8] were 109% and 89.3%, respectively.

For the compound `O=c1ccc(N=Nc2ccccc2)ccc1Cl`, the growth in assay [1] is 42.4%; in assay [2], 135%; in assay [3], 40.6%; in assay [4] it was -3.18% (active); in assay [5], 17.6%; in assay [6] it was 13.7%. For the same compound, the growth in assay [7] is 35%; in assay [8], 74.6%.

`COc1nc2ccccc2cc1-c1nc2c(cnn2-c2ccc(Br)cc2)c(=O)[nH]1`: the growth was 24.2% in assay [1]; 50% in assay [2]; -74.8% (active) in assay [3]; 19.5% in assay [4]; 22.1% in assay [5]; 23.1% in assay [6]. Moreover, the growth in assay [7] was 51.1%; in assay [8] it was 18.3%.

`COc1ccc(NC(=O)n2nc(/C=C\c3ccc(O)c(OC)c3)cc2/C=C\c2ccc(O)c(OC)c2)cc1`: the growth was 34.8% in assay [1]; 31.4% in assay [2]; -36.3% (active) in assay [3]; 27.1% in assay [4]; 15.6% in assay [5]; 9.13% (active) in assay [6]. Further, the growth is 74.9% in assay [7] and 17.9% in assay [8].

`c1ccc2c(-c3nc(-c4c[nH]c5ccncc45)cs3)c[nH]c2c1`: the growth in assay [1] was 58.8%; in assay [2] it was 77.3%; in assay [3] it was -79.8% (active); in assay [4] it was -63% (active); in assay [5], 20.5%; in assay [6], -15.3% (active). Further, the growth is -34.4% (active) in assay [7] and 34% in assay [8].

Take `O=C(/C=C/c1cccc2ccccc12)c1ccc(NC(=O)c2ccccc2CN2C(=O)c3ccccc3C2=O)cc1`: the growth in assay [1] was 71%; in assay [2], 68.8%; in assay [3], 6.48% (active); in assay [4], 33.2%; in assay [5], 56.7%; in assay [6] it was 39.3%. The figures for the growth in assay [7] and in assay [8] were 109% and 40.6%, respectively.

Regarding `COc1cc(C(=O)N2N=C(c3ccc(S(C)(=O)=O)cc3)CC2c2ccco2)cc(OC)c1OC` (stereo not given), the growth in assay [1] was 59.3%; in assay [2], 48.5%; in assay [3], 6.67% (active); in assay [4] it was 42.3%; in assay [5], 37%; in assay [6] it was 50.6%. Further, the growth was 59.9% in assay [7] and 49.7% in assay [8].

Consider `NS(=O)(=O)c1ccc(-n2nc(-c3ccc(Cl)cc3)c3ccccc3c2=O)cc1`, for which the growth in assay [1] is 76.8%; in assay [2] it was 157%; in assay [3], 112%; in assay [4] it was 105%; in assay [5], 88.6%; in assay [6], 88.2%. For the same compound, the growth in assay [7] was 107%; in assay [8] it was 97.1%.
